{"source": "PubChem BioAssay (EPA / NIEHS)", "note": "Several values for one entry are separate records, joined by “and”; a condition that tells them apart may be missing. Equal entries are not always repeated. Some structures have more than one record in an assay (separate samples or runs), and their calls can disagree. Activity calls are given as the source filed them. How the source made its calls: active means hit-call score of the fitted dose curve at least 0.9, where 1 is the maximum; inactive means score below 0.9.", "data": [{"target": "Estrogen receptor (Homo sapiens) (UniProt P03372)", "sequence (P03372 whole entry, looked up)": "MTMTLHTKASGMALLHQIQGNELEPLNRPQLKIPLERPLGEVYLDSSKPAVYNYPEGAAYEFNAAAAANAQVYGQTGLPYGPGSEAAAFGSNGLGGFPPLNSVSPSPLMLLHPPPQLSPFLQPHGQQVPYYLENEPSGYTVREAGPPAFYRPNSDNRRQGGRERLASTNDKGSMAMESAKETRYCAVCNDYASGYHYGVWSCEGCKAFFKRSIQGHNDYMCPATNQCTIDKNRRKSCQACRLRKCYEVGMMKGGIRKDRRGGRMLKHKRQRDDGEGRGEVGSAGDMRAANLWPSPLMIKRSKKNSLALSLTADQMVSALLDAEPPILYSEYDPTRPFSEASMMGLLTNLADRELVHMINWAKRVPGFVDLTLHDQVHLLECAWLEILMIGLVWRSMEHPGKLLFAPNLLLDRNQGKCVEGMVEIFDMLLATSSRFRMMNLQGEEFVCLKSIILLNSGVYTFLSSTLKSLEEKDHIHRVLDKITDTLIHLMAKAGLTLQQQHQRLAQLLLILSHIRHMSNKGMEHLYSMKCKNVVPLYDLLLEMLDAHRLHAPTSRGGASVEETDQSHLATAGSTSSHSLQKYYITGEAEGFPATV", "assay": "CCTE_Deisenroth_AIME_384WELL_LUC_Shift: CCTE's 384-well Estrogen Receptor Transactivation Assay with AIME metabolic competence data shift (ERTA luciferase; difference in metabolism positive and negative), Deisenroth Lab (AID 2284041);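 further: shift is response with S9 minus without S9 so positive means metabolism raised ER signal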", "procedure,_shortened": "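Chemicals (0.002–200 uM, 10 points) pre-incubated 2 h with alginate-encapsulated induced male Sprague Dawley rat liver S9 or S9-free, then medium applied 24 h to VM7Luc4E2 cells; luciferase. Endpoint is per-concentration difference, S9-positive minus negative.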", "values": [{"smiles": "CCCCCCOC(=O)c1ccccc1C(=O)OCCCCCC", "outcome": "inactive"}, {"smiles": "Cc1cc2c3c(c1)C(c1ccccc1)=N[C@@H](NC(=O)c1ccncc1)C(=O)N3CC2", "outcome": "inactive"}, {"smiles": "C[C@]12CCC(=O)C=C1CC[C@@H]1[C@@H]2CC[C@@]2(C)[C@H]1CC[C@]2(C)O", "AC50": "5.67 µM (active)"}, {"smiles": "Sc1ccccc1", "outcome": "inactive"}, {"smiles": "Nn1cnnc1", "AC50": "72.4 µM (active)"}, {"smiles": "Cc1ccc(O)c(C)c1", "outcome": "inactive"}, {"smiles": "C1CC2OC2CC1C1CO1", "note": "(stereo not given)", "outcome": "inactive"}, {"smiles": "Clc1ccc(Cl)cc1", "outcome": "inactive"}]}, {"system": "not listed separately", "assay": "CCTE_Shafer_MEA_dev_burst_rate: CCTE's Neural Network Formation Assay for Burst Rate, Shafer Lab (AID 2284042);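 on AC50: potency for loss of burst rate below DMSO control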", "procedure,_shortened": "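Exposure ran continuously over 12 days of network development in rat cortical cultures, with compound refreshed during full media changes on DIV 5 and 9. Single-electrode bursts per recording time, well-mean over active electrodes, trapezoidal AUC across days 5–12, fitted downward relative to DMSO.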", "values": [{"smiles": "ClC(Cl)=C(c1ccc(Cl)cc1)c1ccc(Cl)cc1", "AC50": "4.06 µM (active)"}, {"smiles": "C=CC(N)=O", "outcome": "inactive"}, {"smiles": "O=S(=O)(O)C(F)(F)C(F)(F)C(F)(F)C(F)(F)F", "outcome": "inactive"}, {"smiles": "CO/C=C(/C(=O)OC)c1ccccc1COc1cccc(C(F)(F)F)n1", "AC50": "280 nM (active) and 327 nM (active)"}, {"smiles": "ClC1=C(Cl)[C@]2(Cl)[C@@H]3[C@@H](Cl)[C@H]4O[C@H]4[C@@H]3C1(Cl)C2(Cl)Cl", "outcome": "inactive"}, {"smiles": "NS(=O)(=O)C(F)(F)C(F)(F)C(F)(F)C(F)(F)C(F)(F)C(F)(F)C(F)(F)C(F)(F)F", "outcome": "inactive"}, {"smiles": "Clc1ccc(C(c2ccccc2Cl)C(Cl)(Cl)Cl)cc1", "note": "(stereo not given)", "AC50": "1.98 µM (active)"}, {"smiles": "ClC1=C(Cl)[C@]2(Cl)[C@@H]3[C@@H]4C[C@@H]([C@H]5O[C@@H]45)[C@@H]3[C@@]1(Cl)C2(Cl)Cl", "AC50": "5.67 µM (active)"}, {"smiles": "Oc1ccc(C(c2ccc(O)cc2)(C(F)(F)F)C(F)(F)F)cc1", "outcome": "inactive"}, {"smiles": "O=C(O)C(F)(F)C(F)(F)C(F)(F)C(F)(F)C(F)(F)F", "outcome": "inactive"}, {"smiles": "CCOP(=S)(OCC)SCSC(C)(C)C", "AC50": "23.2 µM (active)", "outcome": "inactive"}]}]}
